The values below come from PubChem BioAssay AID1986 (Sanford-Burnham Center for Chemical Genomics, 2009).

A short description of the test: cell-free HIV fusion peptide-binding blockers – biochemical, uHTS, fluorescence dequenching, primary screen (AID 1986). The conditions noted are these: 30 min, stronger effect = higher value.

The campaign covered roughly 290,000 compounds. About 890 (0.31%) were called active. This is one part of a sample in which actives are shown more often than they occur. No stated cut-off is given here; in the data, active means inhibition mostly above about 52% (no sharp cut-off); inactive means mostly below about 76%.

On to `Cc1c(C(=O)O)sc2nc(/C=C/c3cccc(O)c3)[nH]c(=O)c12`, for which, where the note is “at 20 µM”, the inhibition – broadly, the change of the read-out against control, counted positive when it falls – is 5.5% (inactive).

`COc1ccc(NC(=O)c2ccsc2NC(C)=O)cc1`: for the setting “at 20 µM”, the inhibition was -0.1% (inactive).

On to `COc1ccc(/C=C/C(=O)NC(=S)Nc2cc3oc4ccccc4c3cc2OC)cc1`, for which the inhibition (at 20 µM) is 1.6% (inactive).

As for `CC1=C(C#N)C(=O)N(C2CCS(=O)(=O)C2)C(=O)/C1=C\c1ccco1` (stereo not drawn), the inhibition (at 20 µM) is 83.1% (active).

Consider `CC(=O)Nc1ccc(C(=O)OCC(=O)c2ccc(C)c([N+](=O)[O-])c2)cc1`, for which, under “at 20 µM”, the inhibition was 0.2% (inactive).

Regarding `COc1ccc(C(=O)N/N=C/c2sc3ccccc3c2O)cc1`, the inhibition (at 20 µM) is 34.9% (inactive).

In the case of `COc1ccccc1S(=O)(=O)Cc1ccc(C(=O)NCc2ccco2)o1`, the inhibition (at 20 µM) is 1.6% (inactive).

In the case of `COc1cc(COCC(O)CN2CCOCC2)cc(OC)c1OC` (stereo not drawn), the inhibition (at 20 µM) was -2.1% (inactive).

On to `Cc1c(C(=O)NC(c2ccccn2)C(F)(F)F)oc2c(F)cccc12` (stereo not drawn), for which the inhibition (at 20 µM) was 0.9% (inactive).

Turning to `Cc1ccc2c(c1)C1C=CCC1C(C(=O)O)N2` (stereo not drawn), for the setting “at 20 µM”, the inhibition is 62.4% (active).

On to `Nc1c(C(=O)N/N=C/c2cccnc2)oc2nc(-c3ccccc3)cc(-c3ccco3)c12`, for which the inhibition (at 20 µM) is 32.7% (inactive).

For `COC(=O)c1ccccc1NC(=O)c1ccc2c(c1)OCCCO2`, the inhibition (at 20 µM) was -0.4% (inactive).

`O=C(CN1CCC(Cc2ccccc2)CC1)N1CCc2ccccc2C1`: the inhibition (at 20 µM) is 0.8% (inactive).

`CC(C)C1Nc2ccc(C(=O)O)cc2C2C=CCC21` (stereo not drawn): the inhibition (at 20 µM) was 50.1% (active).

On to `CCc1ccc(CN(C(=O)COc2c(C)cccc2C)C2CCS(=O)(=O)C2)cc1` (stereo not drawn), for which the inhibition (at 20 µM) is -0.3% (inactive).

Turning to `CCOC(=O)COc1ccc(/C=C2/SC(=Nc3ccccc3)N(Cc3cccnc3)C2=O)cc1OC`, where the note is “at 20 µM”, the inhibition was -2.8% (inactive).

Take `C=CCn1c(CCC(O)COCCC)n[nH]c1=S` (stereo not drawn): the inhibition (at 20 µM) was -0.8% (inactive).

With `CCN(CC)CC(O)CCCCCCCCC(=O)OC` (stereo not drawn), the inhibition (at 20 µM) was -0.6% (inactive).

For `CC(C)(C)N/N=C/c1c(O)n(-c2ccc(Cl)cn2)c(=O)c2ccccc12`, the inhibition (at 20 µM) is 4% (inactive).

As for `COC(=O)c1ccc(COc2ccccc2/C=N/Nc2cccc(C(=O)O)c2)cc1`, the inhibition (at 20 µM) was 37% (inactive).

As for `COCCn1c(SCc2cc(C(C)=O)ccc2OC)nc2cc(Cl)ccc2c1=O`, for the setting “at 20 µM”, the inhibition was -2.4% (inactive).

As to `Cc1ccc(/C=C2/NC(=O)N(Cc3ccccc3F)C2=O)s1`, the inhibition is, setting by setting: (at 20 µM) 64% (active); (measured here: repeat confirmation average inhibition, at 18.6 µM) 72.6%.

Consider `NC1=NC[C@H](CC2CCCCC2)N1CCc1cc(C(F)(F)F)cc(C(F)(F)F)c1`, for which the inhibition (at 20 µM) was 0.6% (inactive).

With `CCOc1cc(/C=C2\C(=N)N3N=C(S(=O)(=O)CC)SC3=NC2=O)ccc1OC(=O)c1ccco1`, the inhibition (at 20 µM) was 60.6% (active).

In the case of `CN1CCN(c2ccc(NC(=O)CSc3nnnn3-c3ccccc3F)cc2)CC1`, the inhibition (at 20 µM) is -0.3% (inactive).

Take `OCC[n+]1ccc(/C=C/c2c[nH]c3ccccc23)cc1`: the inhibition (at 20 µM) was 53% (active).

Regarding `Cc1coc2cc3oc(=O)c(CCC(=O)N4CCC(C(=O)O)(c5ccccc5)CC4)c(C)c3cc12`, the inhibition (at 20 µM) was 3.7% (inactive).

Turning to `Cc1cc(-c2ccccc2)nc(SCc2ccc(C(=O)O)o2)n1`, the inhibition (at 20 µM) is 1.6% (inactive).

As to `CC(C)OCCCNC(=O)NC12CC3CC(CC(C3)C1)C2`, the inhibition (at 20 µM) is 1.1% (inactive).

For the compound `COc1cccc(N2C(=O)C(c3ccccc3)=C(c3nc4ccccc4s3)C2NC(C)=O)c1` (stereo not drawn), the inhibition (at 20 µM) is 0.6% (inactive).

On to `O=C(Cc1cccs1)N/N=C/C=C\c1ccco1`, for which the inhibition (at 20 µM) was 69.7% (active).

For the compound `Cc1ccccc1NC(=O)CN1C(=O)S/C(=C\c2ccc(-c3cccc(C(=O)O)c3C)o2)C1=O`, the inhibition (at 20 µM) was 32% (inactive).

With `O=C(CCCl)Nc1cc(SCCO)cc([N+](=O)[O-])c1`, the inhibition (at 20 µM) was 0.1% (inactive).

Consider `O=C(O)C(Cc1ccccc1)n1cccc1` (stereo not drawn), for which the inhibition (at 20 µM) was 1.2% (inactive).

As for `CC(C)/C=C1\CC/C(=C\c2ccc(N(C)C)cc2)C1=O`, the inhibition (at 20 µM) is 37.1% (inactive).

As for `COC(=O)c1ccc(CSc2nc3ccccc3[nH]2)o1`, the inhibition (at 20 µM) is 1.5% (inactive).

For the compound `Clc1cccc(CNCCCSc2ncccn2)c1`, the inhibition (at 20 µM) is -1.9% (inactive).

On to `O=c1c2[nH]c3cccc(Cl)c3c2ncn1Cc1ccncc1`, for which the inhibition (at 20 µM) is 0.2% (inactive).

Take `CC(=O)Nc1ccc(S(=O)(=O)Nc2nc3ccccc3nc2Nc2ccc(S(N)(=O)=O)cc2)cc1`: for the setting “at 20 µM”, the inhibition was 37.9% (inactive).

For `NCCCNc1ccc([N+](=O)[O-])cc1C(F)(F)F`, where the note is “at 20 µM”, the inhibition was 0.6% (inactive).

Regarding `Cc1ccc(NC(=O)c2ccc(NCCc3ccccc3)c([N+](=O)[O-])c2)cc1F`, the inhibition (at 20 µM) is 2.5% (inactive).

With `O=S(=O)(Nc1cccc(S(=O)(=O)N2CCCCCC2)c1)c1ccccc1`, the inhibition (at 20 µM) was -0.4% (inactive).

For `N#C/C(=C\c1ccc(-c2ccccc2C(=O)O)o1)c1nc2ccccc2[nH]1`, the inhibition (at 20 µM) was 29.4% (inactive).

Consider `CCC1(C)Cc2c(sc(NC(=S)NC(=O)c3ccccc3)c2C#N)CO1` (stereo not drawn), for which the inhibition (at 20 µM) is -2.1% (inactive).

In the case of `COC(=O)c1ccc(COc2ccc(/C=C(\C#N)c3nc4ccccc4[nH]3)cc2OC)o1`, the inhibition (at 20 µM) is 4.4% (inactive).

With `CCCCOc1ccc(Cc2n[nH]c(=S)n2N)cc1`, the inhibition (at 20 µM) was -3.5% (inactive).

On to `Cc1ccc(-c2csc3ncnc(SCC(=O)O)c23)cc1`, for which the inhibition (at 20 µM) was 0.9% (inactive).

In the case of `COc1ccccc1-c1nc(S(=O)(=O)c2ccc(Cl)cc2)c(N(C)C)o1`, where the note is “at 20 µM”, the inhibition is 0.1% (inactive).

Turning to `CN(C)S(=O)(=O)c1cccc(-n2sc3ccccc3c2=O)c1`, the inhibition (at 20 µM) is -1.2% (inactive).

On to `CCCCC(CCC(=O)O)(C(=O)OCC)c1csc(Nc2ccc(C)cc2)n1` (stereo not drawn), for which, under “at 20 µM”, the inhibition was 13.4% (inactive).

As for `Cc1ccc(-n2nnc(-c3cc4ccccc4nc3Cl)n2)cc1`, for the setting “at 20 µM”, the inhibition was 0.2% (inactive).

In the case of `COC(=O)C1=NN(c2ccc(OC)cc2)C2C(=O)N(c3ccccc3OC)C(=O)C12` (stereo not drawn), for the setting “at 20 µM”, the inhibition is -0.7% (inactive).

For `CCCN1CC=C2C(C#N)=C(N)C(C#N)(C#N)C(c3cccc(OC)c3OC)C2C1` (stereo not drawn), the inhibition (at 20 µM) is 67.5% (active).

Regarding `COC(=O)c1ccc(N2NC(=O)/C(=C/c3ccc(-c4ccc(Cl)c(C(=O)O)c4)o3)C2=O)cc1`, the inhibition (at 20 µM) was 54.7% (active).

With `CCCC1=C/C(=C/c2ccc(-c3ccccc3OC)o2)C(=O)O1`, for the setting “at 20 µM”, the inhibition is 32% (inactive).

As for `Cc1cc(OCC(=O)NC(Cc2ccc(Cl)cc2)C(=O)O)c2c(C)cc(=O)oc2c1` (stereo not drawn), for the setting “at 20 µM”, the inhibition is 4.4% (inactive).

In the case of `CN(C)C(=O)CSc1nnc(Cc2ccccc2)n1CC1CCCO1` (stereo not drawn), the inhibition (at 20 µM) was -1.3% (inactive).

For the compound `O=C(Nc1ccccc1)OC1C2CCC1C(N1CCCCC1)CC2` (stereo not drawn), the inhibition (at 20 µM) is 1.6% (inactive).

With `CCOC(=O)c1c(S(=O)(=O)Nc2ccccn2)c(C)n(C)c1C`, the inhibition (at 20 µM) is 2.8% (inactive).

Turning to `COc1ccc2c(Cl)c(C(=O)N/N=C3\CCCC(=O)C3)sc2c1`, under “at 20 µM”, the inhibition is 77.7% (active).

As for `COc1cc(C=C(c2nc3ccccc3s2)c2nc3ccccc3s2)cc(OC)c1O`, the inhibition (at 20 µM) is 26.6% (inactive).

Turning to `COc1ccc(-c2csc(NC(=O)c3ccccc3NS(=O)(=O)c3ccc(F)c(F)c3)n2)cc1`, where the note is “at 20 µM”, the inhibition is 65% (active).
